Source: PubChem
C8 TRAIL sens: caspase-8 TRAIL sensitization | NB7+C8 cells + TRAIL, ATPlite viability luminescence | inhibition (viability loss, TRAIL sensitization), % at 10 µM | 360,000 compounds, 1% hits | AID 624354;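 active = compounds causing at least 50% loss of cell viability in the single-dose screen, relative to plate controls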
aSyn UTR inh: 5' untranslated region of α-synuclein, MLPCN primary screen; alpha-synuclein 5'UTR reporter, inhibitor activity; inhibition, % (tested at 7.5 µM); 300,000 compounds, 0.82% hits; AID 1813; in the data active = inhibition above about 60%;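 note: H4 neuroglioblastoma cells stably carrying SNCA 5'UTR luciferase fusion; 0% = DMSO wells and 100% = positive control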
HIF-2a inh: HIF-2a inhibition | 786-0 RCC cells HIF-2a reporter, luciferase luminescence, overnight | inhibition, % at 18.8 µM | 360,000 compounds, 0.72% hits;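 active = inhibition of the luminescence signal of 40% or more relative to plate controls, in a single-dose primary screen at 18.75 µM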
TROY signal inh: TROY signaling inhibition; Q293 LMP1-TROYcd NF-kB luciferase reporter, 4 h; 360,000 compounds, 0.98% hits; inhibition, % at 10 µM; AID 1347056;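 active = compounds whose plate-normalised and pattern-corrected inhibition of the luciferase reporter signal at the single screening dose is 50% or more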
TWEAK Fn14 block: TWEAK-Fn14 signaling inhibition; TWEAK-stimulated Fn14 reporter cells, luciferase luminescence, 8 h; inhibition, % at 10 µM; 360,000 compounds, 2% hits; AID 1159606; in the data active = inhibition above about 50%
HSP90 refold inh: inhibitors of HSP90 luciferase refolding in rabbit reticulocyte lysate | luciferase refolding luminescence, 3 h | inhibition, % at 5.6 µM | AID 1789 | 290,000 compounds, 0.91% hits;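 active = inhibition above the screen-wide mean plus 3 SD, computed separately per campaign, cut at about 16% in these data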;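 note: 0% = DMSO wells and 100% = 60 µM geldanamycin wells; inhibitors lower the luminescence because luciferase stays unfolded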
* = called active by the depositor; ? = inconclusive; / = no result given. Hits are enriched below; roughly 3.9% of the tested compounds scored in any of these assays.

SMILES | C8 TRAIL sens | aSyn UTR inh | HIF-2a inh | TROY signal inh | TWEAK Fn14 block | HSP90 refold inh
COc1cc2nc(Nc3ccc(C)c(Cl)c3)nc(N)c2cc1OC | 38 | 99* | -19 | 33 | 102* | -1
CCCCn1nnnc1C(c1cc2ccccc2o1)N1CCN(CC(=O)N2CCCC2)CC1 (configuration not stated) | -1 | / | 12 | 5 | -1 | /
Cn1nccc1C(=O)Nc1ccc2c(c1)OCCO2 | 16 | 34 | -43 | 56* | 74* | 6
Cc1cccc(NS(=O)(=O)c2ccc(NC(=O)CN(c3cc([N+](=O)[O-])ccc3C)S(C)(=O)=O)cc2)c1 | 4 | 101* | 31 | 25 | 19 | 9
O=C(CCNC(=O)c1ccccc1Cl)NCCc1ccc(C(F)(F)F)cc1 | 0 | 11 | 4 | 14 | 72* | -2
CCCCNC(=O)C1(C)CCCCN1Cc1ccc(OCc2ccccc2)cc1 (configuration not stated) | 14 | / | -16 | 7 | 7 | /
CCn1cc(C(=O)NCc2ccccc2)c(=O)c2cc(F)c(N3CCN(C(=O)c4ccco4)CC3)cc21 | 35 | 8 | 15 | 36 | 68* | 6
O=[N+]([O-])c1ccccc1C=NN1CCCCCC1 | -5 | / | -65 | 8 | 13 | /
Cc1cc(C)c2c(n1)nn1c(C)c(CCC(=O)NCc3ccco3)c(C)nc21 | -2 | 7 | -4 | 2 | 20 | -3
COc1ccc(C(=O)Nc2sc3c(c2C(=O)O)CC(C)(C)OC3)cc1 | 22 | 63* | -22 | 2 | 45 | -4
CC(C)c1ccc(/C=c2\sc3n(c2=O)C(N)=C(C#N)C(c2ccc(C(C)C)cc2)C=3C(N)=O)cc1 (configuration not stated) | 63* | / | -13 | -15 | -19 | /
Cc1cccc(NC(=O)c2ccc(Cl)c(S(=O)(=O)N3CCc4ccccc43)c2)n1 | 16 | / | 0 | 37 | 58* | /
COc1ccc(SCC(O)Cn2c3ccccc3c3ccccc32)c(OC)c1 (configuration not stated) | -3 | / | -3 | 7 | 14 | /
Cc1ccc2cc(C)c3nnc(SCC(=O)NCc4ccco4)n3c2c1 | 8 | 29 | -11 | -13 | 52* | 1
CN(C)S(=O)(=O)c1ccc(-c2cn3ccccc3n2)cc1 | 60* | -194 | -199 | -44 | -2 | 5
O=C(O)C1CCC(=O)N1Cc1ccc(F)cc1 (configuration not stated) | -20 | 37 | -1 | 7 | 50* | -3
CCCNc1ncnc2c1cnn2-c1ccc(OC)cc1 | / | / | / | / | / | 9
CCSc1ccc(-c2ccc(C)cc2)nn1 | 57* | -52 | -232 | -27 | -19 | 3
COC(=O)c1ccc(NC(=O)c2cccc(N3C(=O)C4C5C=CC(C6CC56)C4C3=O)c2)cc1 (configuration not stated) | 33 | -1 | 11 | 55* | 85* | -1
COC(=O)CCCn1cc(CN2CC(N3CCN(C4CCN(C)CC4)CC3)CS2(=O)=O)nn1 (configuration not stated) | -4 | / | 11 | -13 | 10 | /
Cc1ccc(SCCC(=O)NNC(=O)c2ccccc2F)cc1 | -12 | / | 6 | 8 | -19 | /
O=C(Nc1nnc(C2CC2)s1)C1CC(=O)N(c2ccc3c(c2)OCCO3)C1 (configuration not stated) | 16 | 0 | 27 | 51* | 78* | 4
O=C(C[C@H]1C[C@H](C(=O)N2CCCCC2)[C@@]2(CCc3ccccc3)c3[nH]c4ccc(Cl)cc4c3CCN2C1=O)NCc1cccc(C(F)(F)F)c1 | 6 | / | 3 | 16 | 53* | /
COc1cc(C)ccc1S(=O)(=O)NC(=O)C1(C)CCN1C(=O)Cc1ccc(Cl)cc1Cl (configuration not stated) | -8 | / | 14 | -2 | -2 | /
Cc1nc(SCC(=O)N2CCN(c3ccccc3)CC2)c2oc3ccccc3c2n1 | 10 | -21 | 36 | 24 | 52* | 1
SMILES | C8 TRAIL sens | aSyn UTR inh | HIF-2a inh | TROY signal inh | TWEAK Fn14 block | HSP90 refold inh
O=C1NC[C@H](CCCCN2CCN(CCc3ccccc3)C(=O)C2=O)N(CCc2ccccc2)C1=O | 1 | / | 7 | -1 | -2 | /
COc1ccc(C(C(=O)NC2CCCC2)N(C(=O)c2snc(-c3ccc(F)cc3)c2N)c2ccc(F)cc2)cc1 (configuration not stated) | 51* | 31 | 17 | -7 | -5 | 0
COC(=O)[C@]12CCCCC=C1N(Cc1cccc3ccccc13)C(=O)[C@H](CC(=O)N1CCCCC1)C2 | -1 | / | 1 | 9 | 10 | /
O=C(NN=C1CCN(Cc2ccccc2)CC1)c1ccccc1 | 0 | -88 | -5 | -17 | -12 | -7
Cc1csc2c(N3CCN(C(=O)NC(C)(C)C)CC3)ncnc12 | -1 | -18 | 13 | -1 | -2 | 1
CCOc1cccc2sc(N(CCCN(C)C)C(=O)c3ccc(S(=O)(=O)N4CCc5ccccc5C4)cc3)nc12 | 68* | ? | -1 | -38 | -8 | 4
